Assay outcomes: PubChem BioAssay, Sanford-Burnham Center for Chemical Genomics
CYP2C9 inhib = blockers of cytochrome P450 2C9 activity – biochemical, luminescence, ADME assay, primary screen; P11712; CYP2C9 Supersomes, luciferin-H conversion; inhibition, % at 5 µM; 20% of 96,000 active;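 active = blocking of liver enzyme CYP2C9 beyond about 50% at 5 µM, limit read from the data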
CYP2C19 inhib = blockers of cytochrome P450 2C19 activity – biochemical, luminescence, ADME assay, primary screen; CYP2C19 Supersomes, luciferin-H EGE luminescence, 30 min; inhibition, % at 5 µM; 21% of 96,000 active;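 active = CYP2C19 inhibition above a set limit at 5 µM in the primary screen, cut at about 50% in these data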;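 also: plate controls were negative control wells for no effect and 2.5 mM tranylcypromine positive control for full effect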
Target sequence (P33261 whole entry, looked up): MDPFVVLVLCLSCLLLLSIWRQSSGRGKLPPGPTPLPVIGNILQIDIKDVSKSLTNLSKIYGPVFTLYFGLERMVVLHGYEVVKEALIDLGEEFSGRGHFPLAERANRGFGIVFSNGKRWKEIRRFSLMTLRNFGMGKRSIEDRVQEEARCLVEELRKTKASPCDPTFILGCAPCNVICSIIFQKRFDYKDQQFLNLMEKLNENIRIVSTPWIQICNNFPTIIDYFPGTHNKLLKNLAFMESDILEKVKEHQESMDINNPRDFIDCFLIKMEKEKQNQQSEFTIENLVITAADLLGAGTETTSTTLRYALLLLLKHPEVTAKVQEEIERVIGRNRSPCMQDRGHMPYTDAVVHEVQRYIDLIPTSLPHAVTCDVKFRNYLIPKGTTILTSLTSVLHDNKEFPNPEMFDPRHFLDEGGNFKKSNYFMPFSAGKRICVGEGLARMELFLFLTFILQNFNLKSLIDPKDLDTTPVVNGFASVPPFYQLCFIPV
CYP2C9 act = human CYP2C9 activators, primary screen, biochemical, luminescence; AID 1024, 2008; Cytochrome P450 2C9 (Homo sapiens), P11712; 1.4% of 96,000 active; activation factor at 5 µM; recombinant CYP2C9, luciferin-H conversion; active compounds read high; factor 1 = untreated enzyme, 0 = blocked;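 active = activation factor of 2 or more for CYP2C9 at a 5 µM dose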;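 also: 0 = sulfaphenazole-blocked wells and 1 = vehicle-only wells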
CYP2C19 act = human CYP2C19 activators, primary screen, biochemical, luminescence; recombinant CYP2C19, luciferin-H EGE luminescence; active compounds read high; 0 = fully inhibited enzyme, 1 = untreated enzyme; activation factor at 5 µM; 96,000 tested, under 10 active;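 active = activation factor of at least 2 at 5 µM in the primary screen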;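 also: 0 = wells with 2.5 mM tranylcypromine and 1 = vehicle-only wells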
Active calls of the source: *. Only some compounds are listed: those with a hit (about 31% of all), similar ones and a draw of the others.

SMILES | CYP2C9 inhib | CYP2C19 inhib | CYP2C9 act | CYP2C19 act
CCn1c(COc2ccc(Cl)cc2)nnc1SCc1nc2ccccc2[nH]1 | 41 | 30 | 0.6 | 0.7
CC(C)NC(=O)CSc1nnc(C2CC2)n1-c1ccccc1 | 2 | 1 | 1 | 1
COc1ccc(C(C)=O)c2c(O)cccc12 | 39 | 87* | 0.6 | 0.1
COC(=O)c1sc(NC(=O)COc2ccccc2)nc1C | 94* | 71* | 0.1 | 0.3
O=C(CCN1CCN(c2ccccc2F)CC1)c1ccc(Br)cc1 | 34 | 50* | 0.7 | 0.5
COc1ccc(S(=O)(=O)N/N=C\c2ccc3c(c2)OCO3)cc1 | 79* | 71* | 0.2 | 0.3
O=C(O)CCN1C(=O)C(=C2CCCCCC2)SC1=S | 33 | 8 | 0.7 | 0.9
COC(=O)c1ccccc1NC(=O)C1COc2ccccc2O1 (stereo not drawn) | -32 | 90* | 1.3 | 0.1
CCN(c1ccc(C)c(C)c1)S(=O)(=O)c1c(C)[nH]c(=O)[nH]c1=O | -25 | 6 | 1.3 | 0.9
N#CCSc1nnc(Cc2cccc3ccccc23)n1C1CCCCC1 | 45 | 57* | 0.6 | 0.4
CNC(=O)CSc1nnc(-c2ccncc2)n1Cc1ccccc1 | 13 | 17 | 0.9 | 0.8
CN(C(=O)c1cnc(N2CCN(c3ncccn3)CC2)c2ccccc12)c1ccc(Cl)cc1 | 70* | 88* | 0.3 | 0.1
COC(=O)c1nn(-c2ccccc2)c(Sc2ccc(Br)cc2)c1/C=N/O | 73* | 39 | 0.3 | 0.6
CC(=O)OC(Cn1ccnc1)c1ccccc1 (stereo not drawn) | 18 | 22 | 0.8 | 0.8
Cc1nnc(SCC(=O)Nc2cccc(C(F)(F)F)c2)n1Cc1ccco1 | 1 | 9 | 1 | 0.9
COC(=O)C(C)Sc1snnc1-c1ccccc1 (stereo not drawn) | 64* | 92* | 0.4 | 0.1
O=C(c1ccc(Cl)c(S(=O)(=O)NCc2ccco2)c1)N1CCN(c2ccc(F)cc2)CC1 | 0 | 24 | 1 | 0.8
COc1ccc(N=c2oc3cc(O)ccc3cc2C(=O)NCC2CCCO2)c(OC)c1 (stereo not drawn) | 23 | 3 | 0.8 | 1
CCCCc1ccc(N2C(=O)[C@@H]3C(CC(N)=O)NC4(C(=O)Nc5ccc(F)cc54)[C@@H]3C2=O)cc1 (stereo partly drawn) | 25 | -8 | 0.8 | 1.1
COc1cc(C)ccc1OCCCON1C(=O)CCC1=O | 16 | 41 | 0.8 | 0.6
O=c1c(=O)n(O)c2ccccc2n1O | -14 | -14 | 1.1 | 1.1
Cc1ccc2occ(C3N[C@H](C(=O)O)CS3)c(=O)c2c1 (stereo partly drawn) | 20 | 7 | 0.8 | 0.9
O=C1c2ccccc2C(Nc2ccc(F)c(Cl)c2)N1c1ccccn1 (stereo not drawn) | 8 | 37 | 0.9 | 0.6
CCOC(=O)c1cnc(SC)nc1Sc1ccccc1 | 60* | 3 | 0.4 | 1
COc1ccc(NC(=O)c2cc(Cl)ccc2NC(=O)c2ccco2)c(OC)c1 | 94* | 73* | 0.1 | 0.3
SMILES | CYP2C9 inhib | CYP2C19 inhib | CYP2C9 act | CYP2C19 act
CS(=O)(=O)N(Cc1ccccc1)c1ccccc1C(=O)O | -12 | -18 | 1.1 | 1.2
CN(C)c1ccc(/C=C/c2cc[n+]([O-])cc2)cc1 | 54* | 92* | 0.5 | 0.1
O=C(Cn1nc(-c2ccc(Cl)cc2)c2ccccc2c1=O)NCC1CCCO1 (stereo not drawn) | 16 | 6 | 0.8 | 0.9
CCOC(=O)c1cnc2nc(NCc3ccc(OCc4ccccc4)cc3)[nH]n2c1=O | 87* | 19 | 0.1 | 0.8
CCc1nn2c(N3CCOCC3)cc(C)nc2c1-c1ccc(F)cc1 | 20 | 22 | 0.8 | 0.8
Clc1ccccc1C(c1nnnn1Cc1ccco1)N1CCN(Cc2ccco2)CC1 (stereo not drawn) | 17 | 96* | 0.8 | 0
CC1CCN(C(=O)COC(=O)c2cc(Cl)cc(Cl)c2N)CC1 | -133 | 46 | 2.3* | 0.5
O=C(O)CC(CP(=O)(c1ccccc1)c1ccccc1)C(=O)O (stereo not drawn) | -18 | -12 | 1.2 | 1.1
C=CCn1c2ccccc2c2nnc(SCc3ccc4nonc4c3)nc21 | 84* | 84* | 0.2 | 0.2
CC(=O)c1coc2ccc(OCCN3CCCCC3)cc12 | -8 | -15 | 1.1 | 1.2
O=S(=O)(c1ccccc1)N1CCN(c2ncnc3sc(-c4ccccc4)cc23)CC1 | 93* | 82* | 0.1 | 0.2
Cc1nnc(SCC(=O)NCc2ccc3c(c2)OCO3)[nH]c1=O | 68* | 2 | 0.3 | 1
COCCCNC(=O)CCc1nc2cccnc2n1Cc1ccccc1 | 15 | 6 | 0.8 | 0.9
CCOc1ccc(S(=O)(=O)N/N=C2/CC(c3ccccc3)Oc3ccccc32)cc1 (stereo not drawn) | 88* | 56* | 0.1 | 0.4
CC(=O)c1ccc(NC(=O)CSc2nnc(NC(=O)CN3CCOCC3)s2)cc1 | 67* | 6 | 0.3 | 0.9
O=C(NC1CCCCC1)C(c1cccs1)N(C(=O)Cc1c[nH]c2ccccc12)c1ccc(F)cc1 (stereo not drawn) | 48 | 68* | 0.5 | 0.3
CCCn1c(SCC(=O)N2CCCc3ccccc32)nnc1-c1ccco1 | 0 | 52* | 1 | 0.5
COCCNC(=O)Nc1ccc2nc(-c3cccs3)c(-c3cccs3)nc2c1 | 52* | 2 | 0.5 | 1
CCOc1cc(CNCCCN2CCOCC2)cc(Br)c1OCC(=O)Nc1cccc(C(F)(F)F)c1 | 9 | 12 | 0.9 | 0.9
Cn1ncc(C#N)c1/N=C/N(Cc1ccccc1)Cc1ccccc1 | 99* | 95* | 0 | 0
Cc1nn(CC(O)Cn2c3c(c4ccccc42)CCN(C)C3=O)c(C)c1Br (stereo not drawn) | 81* | 91* | 0.2 | 0.1
CCCc1[nH]nc2c1C(CCC)C(C#N)=C(N)O2 (stereo not drawn) | 6 | 62* | 0.9 | 0.4
COc1ccc(NC(=O)CSc2nc(NS(=O)(=O)c3ccccc3)cc(=O)[nH]2)cc1 | 17 | 1 | 0.8 | 1
COc1ccc(OCC(=O)Sc2ccc(C)cc2)cc1 | 30 | 68* | 0.7 | 0.3
CN(C)c1nccc(N(Cc2ccccc2)Cc2ccccc2)c1C#N | 65* | 27 | 0.4 | 0.7
O=c1c2ccccc2nnn1CSc1nnc2sc3ccccc3n12 | -74 | 20 | 1.7 | 0.8
